Hit rate of the full screen: of about 310,000 compounds, about 14,000 (4.5%) showed an effect of 50% or more. Effects have a minus sign here. For the sample, strong results were picked, then their nearest neighbours and some compounds at random.
target: human ether-à-go-go-related gene (hERG) potassium channel (human, UniProt Q12809); assay: primary screen, population patch clamp on CHO cells stably expressing hERG; higher = less effect of the substance
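Further: peak tail current of the secondary pulse compared with the same well before compound.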

human ether-à-go-go-related gene (hERG) potassium channel, sequence (Q12809 whole entry, looked up): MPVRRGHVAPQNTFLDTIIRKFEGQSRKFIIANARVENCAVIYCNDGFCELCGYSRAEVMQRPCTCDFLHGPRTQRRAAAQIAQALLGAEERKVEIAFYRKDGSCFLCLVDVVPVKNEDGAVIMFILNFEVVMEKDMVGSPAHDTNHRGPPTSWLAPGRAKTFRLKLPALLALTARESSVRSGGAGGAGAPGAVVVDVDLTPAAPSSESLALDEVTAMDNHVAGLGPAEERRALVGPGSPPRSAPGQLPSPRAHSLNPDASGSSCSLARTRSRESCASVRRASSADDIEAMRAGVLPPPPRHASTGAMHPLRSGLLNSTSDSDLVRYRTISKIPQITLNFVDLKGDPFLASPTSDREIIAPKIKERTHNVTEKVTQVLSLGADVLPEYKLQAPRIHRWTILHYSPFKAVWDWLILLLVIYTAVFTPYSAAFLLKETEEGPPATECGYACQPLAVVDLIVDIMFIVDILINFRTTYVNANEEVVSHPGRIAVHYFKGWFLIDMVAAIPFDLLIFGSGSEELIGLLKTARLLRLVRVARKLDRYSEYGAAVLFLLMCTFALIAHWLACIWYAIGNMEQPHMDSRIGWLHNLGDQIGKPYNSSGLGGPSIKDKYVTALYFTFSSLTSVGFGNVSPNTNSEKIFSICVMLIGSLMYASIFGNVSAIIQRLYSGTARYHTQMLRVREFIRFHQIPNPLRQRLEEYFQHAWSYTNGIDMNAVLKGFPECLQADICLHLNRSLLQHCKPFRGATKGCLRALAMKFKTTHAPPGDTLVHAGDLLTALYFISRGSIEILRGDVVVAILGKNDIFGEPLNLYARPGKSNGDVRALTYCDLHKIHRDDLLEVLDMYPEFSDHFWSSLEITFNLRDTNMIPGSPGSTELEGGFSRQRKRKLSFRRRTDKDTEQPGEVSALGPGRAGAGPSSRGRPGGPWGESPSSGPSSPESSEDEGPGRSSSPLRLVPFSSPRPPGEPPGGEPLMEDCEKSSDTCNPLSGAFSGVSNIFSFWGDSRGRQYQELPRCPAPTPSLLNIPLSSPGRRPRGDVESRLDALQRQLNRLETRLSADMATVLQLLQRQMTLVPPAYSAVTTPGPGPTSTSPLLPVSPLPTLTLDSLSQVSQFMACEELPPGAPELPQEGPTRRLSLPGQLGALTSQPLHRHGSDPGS

Structure (SMILES) | hERG current change (%, negative = inhibition) at 10uM [%]
CCCCCn1c(=O)[nH]c2cc(C(=O)N3CCN(C(=O)OCC)CC3)ccc2c1=O | -9.61
O=[N+]([O-])c1ccc(S(=O)(=O)N2CCN(c3ccnc4cc(Cl)ccc34)CC2)cc1 | -73.5
COc1ccccc1C(=O)NNc1ncc(C)s1.Cl | -0.745
Cn1c(NCc2ccco2)nc2ccccc21 | -10.2
Cc1ccc(S(=O)(=O)N2CCN(C(=O)c3ccc(N4CCCCC4)c([N+](=O)[O-])c3)CC2)cc1 | -10.2
CC(=O)c1ccc(NC(=O)C(C)NCc2ccccc2Cl)cc1 (stereo not drawn) | -0.834
CCC(C)N(C(=O)c1csnn1)C(C(=O)NC1CCCC1)c1ccc(F)cc1 (stereo not drawn) | 0.39
CCOc1ccc(C2Nc3ccccc3NC3=C2C(=O)CC(C)(C)C3)cc1OC (stereo not drawn) | 15.6
O=C(c1cccs1)N1CCC(c2nc(-c3ccc(S(=O)(=O)N4CCOCC4)cc3)no2)CC1 | -68.8
Cc1cc(NC(=O)CSc2nnc(-c3ccncc3)n2Cc2ccccc2)n(-c2ccccc2)n1 | -58.8
COc1ccc(Br)c(C(=O)N2CCN(S(=O)(=O)c3cccs3)CC2)c1 | -9.75
O=C(c1ccc2c(c1)OCO2)N(c1ccc(Cl)cc1)C1C=CS(=O)(=O)C1 (stereo not drawn) | -16.8
O=C(CN1CCN(Cc2ccccc2F)C1=O)NC1CCCC1 | 1.87
CCN1CCN(C(CNS(=O)(=O)c2ccc(F)cc2)c2cccnc2)CC1 (stereo not drawn) | -20.5
CCOC(=O)c1ccc(NC(=S)N(CCCN2CCN(CC)CC2)Cc2cccs2)cc1 | -69.1
CCOC(=O)c1c(-c2ccccc2)nc2ccc(Cl)cn12 | 30
O=C(NC1CC1)C1=C[C@H](c2ccccc2)C[C@H](OCc2ccc(CO)cc2)O1 | -19.9
O=C(OCc1cc(Cl)ccc1OC(F)F)c1cncc(Br)c1 | 5.33
O=C(CCNC(=O)C1CCN(S(=O)(=O)c2ccccc2)CC1)Nc1cccc(C(F)(F)F)c1 | -45.1
COc1cccc(CN2CCC(C(=O)N3CCN(Cc4ccc5c(c4)OCO5)CC3)CC2)c1OC | -39.5
Cc1ccccc1N/N=C/c1ccc(N2CCOCC2)cc1 | -2.55
CCCSc1nc(C)c2cc(C)cc(C)c2n1 | 10.9
O=C1NC(=O)N(CCc2ccc(F)cc2)C(=O)/C1=C/c1cccs1 | 16.1
CCOC(=O)C1(CCOc2ccccc2)CCN(Cc2ccc(NC(C)=O)cc2)CC1 | -79.3

Structure (SMILES) | hERG current change (%, negative = inhibition) at 10uM [%]
CCOc1ccc(-c2noc(CCC(=O)O)n2)cc1 | -1.59
CC1(OC(=O)CCc2ccccc2)C(=O)C=C2C=C3CCCN3C=C2C1=O (stereo not drawn) | -1.36
CCCCNC(=O)/C(C#N)=c1\s/c(=C\c2ccccc2OC(F)F)c(=O)n1CCCOC | 22.6
CCN(CC)S(=O)(=O)c1ccc(C(=O)NC2CN3CCC2CC3)cc1 (stereo not drawn) | 25.6
O=[N+]([O-])C(C1CCS(=O)(=O)C1)C1CCS(=O)(=O)C1 (stereo not drawn) | 11.9
Cc1nc2nc(C)c(CCC(=O)O)c(C)n2n1 | 8.07
COc1cc(CC(=O)Oc2ccc3c(c2)OCO3)cc(OC)c1OC | -2.51
Cc1c(NC(=O)COC(=O)c2ccc(Br)o2)c(=O)n(-c2ccccc2)n1C | 13.8
CC1=C(C(=O)Nc2ccccc2)C(c2ccco2)C(C#N)=C(SCC(N)=O)N1 (stereo not drawn) | -3.31
CCc1ccccc1NC(=O)CCS(=O)(=O)c1ccc(OC)cc1 | 7.48
Cc1ccc(S(=O)(=O)N2CCN(C(=O)CCn3nc(C)c(C)c3C)CC2)cc1 | 11.1
O=C(Cn1c(=O)oc2ccccc21)Nc1ccccc1C(F)(F)F | 21.6
CCOC(=O)c1cnc2nc(NCc3ccc(OCc4ccccc4)cc3)[nH]n2c1=O | 5.06
CC1CCCCN1C(=O)C1CCN(c2nc(-c3ccccc3)nc3c2CCC3)CC1 (stereo not drawn) | -42.4
O=[N+]([O-])c1ccc2c(c1)[nH]c(=S)n2-c1ccccc1 | 36.4
CCCc1cc(=O)oc2cc(C)cc(OC(C)C(=O)NCC(O)c3ccccc3)c12 (stereo not drawn) | 7.42
CCN(CC)C(=O)/C(=C\c1ccc2c(c1)OCO2)NC(=O)c1ccc(Br)cc1 | -63.5
CN(Cc1ccccc1)C(=O)C1CCCN(Cc2ccc(Cl)cc2)C1.O=C(O)C(=O)O (stereo not drawn) | -71
CCCCCCCNC(=O)C1(CC2CC(c3ccc(Cl)cc3)=NO2)CCN(C(=O)C2(C)CC2)CC1 (stereo not drawn) | -55.8
O=C(CSc1nc(O)c(Cc2ccccc2)c(=O)[nH]1)Nc1ccccc1 | 8.28
Cc1oc(-c2ccccc2)nc1CC(=O)O | 8.97
OC(CN1CCN(C(c2ccccc2)c2ccccc2)CC1)c1ccccc1 (stereo not drawn) | -30.8
N#Cc1cccc(Nc2c3c(nc4ccccc24)CCC3)c1 | -72.2
CC(C)(C)C(=O)c1cn(Cc2ccccc2)c2ccccc12 | -4.12
